Each structure is given as a SMILES string. This is part of a sample that, as a whole, favours compounds with a hit. Of some 83,000 tested, about 20% had one in any assay.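 96-well plates, one dose, 48 hours. Percent growth reported; active if below 10.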 Active and inactive are the calls of the source.

For this assay, the system named is LOX IMVI melanoma. Nature of the assay: NCI-60 one-dose screen, 48 h (100 = growth as untreated, 0 = no growth, -100 = all killed). The following applies: 10 µM unless noted.
As for `Cc1ccc2c(c1)n([O-])c1cc(Cl)ccc1[n+]2=O`, the growth was 129% (inactive).

Take `CN1/C(=C\C=C\C2=[N+](C)c3ccccc3C2(C)C)C(C)(C)c2ccccc21`: the growth is 0.458% (active).

`CC/C(=C(\c1ccccc1)c1ccc(OCCNC)cc1)c1ccccc1`: the growth was -100% (active).

With `CCN(CC)Cc1cc(Nc2c3ccc(Cl)cc3nc3c(C)cccc23)ccc1O`, the growth was -84.9% (active).

As to `C=CC[N+]1(CCO)CCN=C1CCCCCCCCCCCCC` (centres undefined), the growth was -87.9% (active).

For `N#Cc1ccc(NC(=O)Nc2ccc(Cc3ccc(NC(=O)Nc4ccc(C#N)cc4)cc3)cc2)cc1`, the growth is -67.6% (active).

Regarding `CC1=NNC(=O)C1C` (centres undefined), the growth is 99% (inactive).

As to `COc1nc2c(cc1S(=O)(=O)c1ccccc1)CCc1c-2cnn1Cc1ccccc1`, the growth is 65.9% (inactive).

For the compound `O=C(/C=C\c1ccc2ccccc2n1)c1cc(Cl)ccc1O`, the growth was 40.8% (inactive).

In the case of `CCc1ccc(C(c2ccc(CC)cc2)C(Cl)(Cl)CCl)cc1`, the growth was 93.6% (inactive).

As to `C=CCSc1nnc(-c2ccc(C(C)(C)C)cc2)n1-c1cccc(C(F)(F)F)c1`, the growth was 47.1% (inactive).

For the compound `CSc1ncnc2c1ncn2C1CCCO1` (centres undefined), the growth was 102% (inactive).

In the case of `OCC1C2C=CC(C2)C1CO` (centres undefined), the growth is 101% (inactive).

Turning to `Cc1ccc(/C=C2\Oc3cc(OCC(=O)c4ccc(Cl)cc4)ccc3C2=O)cc1`, the growth was 98.8% (inactive).

Regarding `Cn1c2c(Cl)c(Cl)ccc2c2ccn3c(=O)c4ccccc4nc3c21`, the growth was 104% (inactive).

As to `CSc1[nH]c2ncnc(N)c2c1C#N`, the growth was 109% (inactive).

As to `CCN(CC)CCCC(C)NCCCNc1cccc2cccnc12` (centres undefined), the growth is 85.3% (inactive).

For `C=CC[N+]1(CC)CCN=C1CCCCCCCCCCCCCCCCC` (centres undefined), the growth is -96.3% (active).

On to `CCN(CC)CCCNc1cc(OC)cc2nc3cc(Cl)ccc3nc12`, for which the growth was -58.7% (active).

Consider `CCCCCCCCCCNC(=O)CCl`, for which the growth is 50.9% (inactive).

Regarding `CCOC(=S)SCc1ccc(Cl)cc1`, the growth was 99.3% (inactive).

On to `O=C(O)c1ccc2c(c1Sc1ccccc1)C(=O)c1ccccc1C2=O`, for which the growth was 89.5% (inactive).

For `CCN(CC)CC(C)Nc1ccc([N+](=O)[O-])c2sc3ccccc3c(=O)c12` (centres undefined), the growth is 14.7% (inactive).

As for `Cc1cc2c(cc1C)NC1=C(N2)OC(c2c3ccccc3cc3ccccc23)C1=O` (centres undefined), the growth was -35.4% (active).

For `O=C(Nc1ccc(CN2CCOCC2)cc1)c1[nH]ncc1Nc1ncnc2sccc12`, the growth is -14.4% (active).

Regarding `CCOC(=O)C(C#N)C1CCCCC1` (centres undefined), the growth was 92.4% (inactive).

Turning to `Nc1cccc(NC(=O)C(=O)Nc2cccc(N)c2)c1`, the growth is 90% (inactive).

For `CN(CC(=O)N(Cc1ccc(C2CCCCC2)cc1)c1ccc(C(=O)NO)cc1)S(=O)(=O)c1c(F)c(F)c(F)c(F)c1F`, the growth is -8.7% (active).

For `CCN(CC)c1ccc(/C=C/C2=[N+](C)c3ccccc3C2(C)C)cc1`, the growth is 13.3% (inactive).

In the case of `CN(C)c1ccc(/C=C(\C#N)c2nc3ccccc3s2)cc1`, the growth is 113% (inactive).

As to `CCN(CC)CC(O)CNc1c2ccc([N+](=O)[O-])cc2nc2cc(OC)c(OC)cc12` (centres undefined), the growth was -40.2% (active).

With `COc1nc2c(cc1S(=O)(=O)c1ccccc1)CCc1c-2cnn1-c1ccc(Cl)cc1`, the growth was 96.2% (inactive).

In the case of `Cc1cc(-c2nc3ccccc3s2)ccc1NC(=O)COc1ccc(Cl)cc1`, the growth is 94.5% (inactive).

For `N#Cc1c(N)nc(N)nc1Nc1ccc(Br)cc1`, the growth was 92.4% (inactive).

With `CCN(CC)CC(C)(C)C(=O)/C=C/c1ccccc1`, the growth is -2.72% (active).

Regarding `CNc1cc2nc3cc(NC)c(C)cc3cc2cc1C`, the growth is 6.5% (active).

Take `O=C(COc1cccc(/C=C2/Oc3ccccc3C2=O)c1)Nc1nccs1`: the growth was 65.4% (inactive).

Take `O=C(Cc1ccccc1)c1ccc(Cl)cc1`: the growth was 102% (inactive).

Turning to `O=C(O)c1cccnc1Br`, the growth is 96.6% (inactive).

Values taken from PubChem BioAssay (NCI).
